# Molecular target: MAPKAPK5
# Test: pooled miR-30 sensor sort-seq; sequence = guide strand
# Conditions: shRNA
# Further: reference of the scale not given here.
row,Sequence,sensor-assay potency score (higher = more potent)
1,TATGATGCCAGATTTCTCCTTC,0.745
2,ATAATCTGAACTATGTTTGGGT,0.519
3,TATTCTTCTAAAATGGAAGTTT,-0.731
4,TTGCTCTTCTATCACCTGCTTC,-0.717
5,TAACTGGACCACTAATTCCAGC,-1.31
6,TTAGTCGATCTACTTTATCTGT,-0.383
7,TTCAATAATCTGAACTATGTTT,-0.32
8,TTTACACAGACTCTAACTGGAC,-0.371
9,TTTCTTCGCATATCCTTTGGGA,-0.249
10,TAGTCGATCTACTTTATCTGTG,-0.684
11,TATCTGTGAATCCACGACCATT,-1.59
12,TCTGACTCCACTCTTCCTCTGG,0.0951

# Molecular target: MARCH9
# Test: as above
# Conditions: shRNA
row,Sequence,sensor-assay potency score (higher = more potent)
1,ATACATGCCGTAGCAGATCTGA,-0.925
2,TGCATCTCCTCCTATGTCCTTG,-0.947
3,TAATTTAGGACCTTCCACTGCT,0.933
4,TTGAAGATGCGGTAGACAGAGG,-1.26
5,TACTTGAAGTAGCAGAGCTCAC,-1.11
6,TAGTACTCCTCCTCGTCGCCGT,-0.394
7,TAGCAGAGCTCACAGCTCCAGG,-0.864
8,ATTTAGGACCTTCCACTGCTGG,-1.22
9,TGAAAGAGCAGATCCTGTCGTT,0.563
